Screens (PubChem BioAssay)
The list is not random: actives were taken first. Their share in the collection is about 19%.
TDP1 block: blocks human tyrosyl-DNA phosphodiesterase 1; hit rate 0.28% among 350,000; Potency, µM (top dose mostly 130 µM), hits mostly inhibitors; recombinant TDP1, AlphaScreen DNA substrate cleavage; Q9NUW8; further: nearly all actives have a fitted effect of over 40% in size
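Tdp1 1 nM final; 15 min RT w/ cpd; substrate 15 nM, 5 min; beads 10 ug/ml, 10 min; AlphaScreen read. Neg ctrl: no enzyme.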
VP16 counter: Gal4-VP16 reporter inhibition counter-screen; hit rate 3.5% among 310,000; Drosophila S2 Gal4-VP16 UAS-luciferase, luminescence, 20 h; Potency, µM (highest dose often 53.6 µM), usual class: inhibitors;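 further: Gal4-VP16 expression switched on by copper sulfate through the metallothionein promoter; nearly all actives have a fitted effect of over 50% in size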
DT40 TDP1 CPT: growth inhibition of DT40 Tdp1-/-;hTDP1 cells with camptothecin (screen for TDP1 inhibitors); chicken DT40 Tdp1-/-;hTDP1 cells + 20 nM CPT, ATP luminescence, 48 h; AID 686979; hit rate 12% among 420,000; Potency, µM (top dose mostly 46.2 µM), hits mostly inhibitors; further: nearly all actives have a fitted effect of over 55% in size
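Chicken DT40 Tdp1-/- cells stably complemented with human TDP1 were seeded at 400 cells/well in medium containing 20 nM camptothecin, exposed to pin-transferred compounds, and grown at 37 °C for at least 48 hr. Viability was read as ATP luminescence.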
DT40 TDP1 no CPT: qHTS for Inhibitors of human tyrosyl-DNA phosphodiesterase 1 (TDP1): qHTS in cells in absence of CPT. DT40 Tdp1-/- hTDP1 cells, no CPT, ATP luminescence, 48 h. Potency, µM (highest dose often 46.2 µM), hits mostly inhibitors. hit rate 15% among 420,000. AID 686978, 2013; further: nearly all actives have a fitted effect of over 55% in size
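DT40 Tdp1-/-;hTDP1 cells, no CPT (DMSO vehicle only), 400 cells/well; compounds pin-transferred; ≥48 hr, 37 °C; CellTiter-Glo 30 min RT dark, luminescence read.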
RORg inh: ROR gamma (mouse) transcription inhibition; Drosophila S2 Gal4-RORgamma UAS-luciferase reporter, 20 h; P51450; Potency, µM (highest dose often 53.6 µM), actives largely listed as inhibitors; hit rate 5.4% among 310,000; further: nearly all actives have a fitted effect of over 60% in size
Target sequence (P51450 whole entry, looked up, the tested form may be a part): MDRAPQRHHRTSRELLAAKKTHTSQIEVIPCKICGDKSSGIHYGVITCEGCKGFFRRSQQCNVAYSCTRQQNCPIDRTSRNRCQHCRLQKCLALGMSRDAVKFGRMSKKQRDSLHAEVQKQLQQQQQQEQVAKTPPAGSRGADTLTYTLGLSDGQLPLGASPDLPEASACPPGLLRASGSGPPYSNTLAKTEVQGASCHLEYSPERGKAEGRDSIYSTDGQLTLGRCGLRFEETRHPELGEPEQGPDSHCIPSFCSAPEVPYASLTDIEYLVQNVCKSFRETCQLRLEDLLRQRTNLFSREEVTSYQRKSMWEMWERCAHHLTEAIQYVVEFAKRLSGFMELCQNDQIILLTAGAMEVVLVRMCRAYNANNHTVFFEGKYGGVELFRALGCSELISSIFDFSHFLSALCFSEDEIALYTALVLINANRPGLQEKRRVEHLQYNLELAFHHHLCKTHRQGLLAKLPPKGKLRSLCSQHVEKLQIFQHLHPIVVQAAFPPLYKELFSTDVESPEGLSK
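Schneider cells (Drosophila), stable Gal4 DBD–ROR gamma + UAS-luc; 1 hr cmpd preincubation; Cu2+ induction 700 uM final; 20 hr ambient; luminescence.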
Numbers stand for hits; . = inactive; ? = inconclusive; / = not tested or not shown; [ ] = remark or other dose. The call rests on the fitted dose curve; in most records, active means well fitted curve in the direction sought with a large enough effect; inconclusive means small, poorly fitted or top-dose-only effect, or another doubt; inactive means no such curve, though single readings can be large; an effect the other way counts as inactive or inconclusive.

SMILES | TDP1 block | VP16 counter | DT40 TDP1 CPT | DT40 TDP1 no CPT | RORg inh
Cc1cc(C)c(NC(=O)/C(=C/c2ccccc2)c2ccccc2)c(C)c1 | . | ? | 23µM | 21µM | .[10 µM]
Cc1ccc([N+](=O)[O-])cc1NC(=O)CN(C(=O)c1ccc(Cl)cc1)C1CCCCC1 | . | . | 20.6µM | 18.4µM | .
Cc1ccc(C)c(N2CCN(S(=O)(=O)c3ccc(C4CCCCC4)cc3)CC2)c1 | . | / | / | / | /
CCCN(C(=O)c1cccc(S(=O)(=O)N2CCN(Cc3ccccc3)CC2)c1)C1CCS(=O)(=O)C1 (stereo not given) | . | / | ? | ? | /
CCc1cccc(CC)c1NC(=S)NC(C)c1ccccc1 (stereo not given) | . | ? | . | 23µM | 4µM
O=C1OC[C@H]2CCCN2C(=O)[C@@H](CC(=O)N(CCO)Cc2ccccc2)C/C=C\C[C@H]1Cc1ccc(F)cc1 | . | / | 13µM | 18µM | /
O=c1c2c3c(sc2[nH]c(=S)n1Cc1ccco1)CCC3 | ? | ? | . | . | ?
COc1ccc(C(C(=O)NC(C)(C)C)n2c(COc3ccc(C)cc3)nc3ccccc32)cc1 (stereo not given) | / | / | 18µM | ? | /
COc1ccc(-c2csc3ncnc(N4CCN(Cc5ccccc5)CC4)c23)cc1 | . | ? | ? | ? | ?
CCC(=O)c1ccccc1OCCCn1cncn1 | . | . | . | . | .
COc1ccc(-c2cnc3cccnn23)cn1 | / | / | . | ? | /
COc1ccc(-c2cc(C(=O)N3CCCCC3)c3ccccc3n2)cc1 | . | / | 16.4µM | ? | /
O=C1c2cccc3cccc(c23)C(=O)N1c1nccs1 | . | . | . | . | .
Cc1ccc2nc3c(cc(C(=O)NC4CCCCC4)c(=N)n3C3CCCCC3)c(=O)n2c1 | . | . | ? | 15µM | .
CN1CCN(CCCNC(=O)c2ccc(/C=C3/Sc4ccccc4N(Cc4cccc(Cl)c4)C3=O)cc2)CC1 | . | ? | ? | ? | ?
COc1ccc2c(c1)C(=O)[C@@H](OC(=O)Nc1cc(OC)c(OC)c(OC)c1)[C@H](c1ccc(OC)c(Br)c1)O2 | . | . | / | / | .
NNc1nc2c(Cl)ccc(Cl)c2s1 | . | 18µM | . | ? | 11µM
COc1ccc(NC(=O)C(C)n2nnc3sc(-c4ccccc4)cc3c2=O)cc1Cl (stereo not given) | . | / | 13µM | 6.5µM | /
Cc1cc(C)c(NC(=O)CNC(=O)c2cc(C3CC3)nc3c2cnn3C(C)C)c(C)c1 | / | / | ? | 18µM | /
COc1cccc(-c2nc(Oc3cccc(C)c3C)c3ccccc3n2)c1O | . | . | . | ? | .
CNc1nc2cc([N+](=O)[O-])c([N+](=O)[O-])cc2nc1NC | . | . | 2.31µM | 3.26µM | .
Cn1cc(CCNCc2cn[nH]c2-c2ccc(-c3ccccc3)cc2)cn1 | / | . | ? | ? | .
CCOC(=O)CSc1nc2ccccc2c(=O)n1CC | . | . | . | . | .
O=C1NC(=Nc2ccccc2Cl)SC1(CO)CO | . | . | . | . | .
CCN(CC)CCCNC(=O)c1ccc2c(Cl)c3c(nc2c1)CCCC3 | . | . | 25.9µM | 16.4µM | .
SMILES | TDP1 block | VP16 counter | DT40 TDP1 CPT | DT40 TDP1 no CPT | RORg inh
O=C(CCCCCn1c(=S)[nH]c2cc3c(cc2c1=O)OCO3)NCCc1ccccc1 | . | . | ? | ? | .
Cc1cnc(CNc2ncnc3ccc(-c4c(C)noc4C)cc23)cn1 | / | . | ? | ? | ?
NC(=O)COn1c(SCC(N)=O)nc2ccccc2c1=O | . | . | . | . | .
CCOC(=O)c1sc(NC(=O)c2ccoc2C)c(C(N)=O)c1C | . | . | 25.9µM | 16.4µM | .
O=C(Cc1ccccc1)Nc1ccc(Cl)cn1 | . | / | . | . | /
CCOc1nc(-c2ccccc2)c2cc(C)ccc2n1 | . | . | ? | ? | .
COC(c1ccc(Cl)cc1)(c1ccc(Cl)cc1)C(Oc1nccc(C)n1)C(=O)O (stereo not given) | . | . | . | . | ?
C[C@H](O)[C@@H]1C(=O)N2CCc3ccc(-c4ccccc4)cc3[C@@H]2C[C@@H]1N(C)C(=O)c1cccnc1 | / | / | . | ? | /
CCn1c(C)nc2cc(C(=O)N/N=C/c3ccc(O)c(O)c3O)ccc21 | . | .[10 µM] | 26µM | ? | .
COCCOC(=O)c1c(C)n(C)c2ccc(OC(=O)c3ccco3)cc12 | . | . | . | . | .
N#Cc1ccc(-c2ccc(OCC(O)CN3CCOCC3)cc2)cc1 (stereo not given) | . | . | ? | . | .
CCCCn1c(SCc2cccc([N+](=O)[O-])c2)nc2ccsc2c1=O | . | . | ? | 23µM | ?
CCC1CCCCN1C(=O)Nc1ccc(F)cc1 (stereo not given) | . | / | . | . | .[0.365 µM]
Cc1cccc(OCCNC(=O)c2ccc(Oc3ccc(C(F)(F)F)cc3[N+](=O)[O-])cc2)c1 | . | . | . | . | .
c1ccc2sc(C3CCN(Cc4nnnn4Cc4ccc5c(c4)OCO5)CC3)nc2c1 | . | . | ? | 18µM | .
CN(C)CCCNC(=O)CC1C[C@H](C(=O)N2CCCCC2)[C@@]2(CCc3ccccc3)c3[nH]c4ccccc4c3CCN2C1=O (stereo not given in full) | . | / | 20.6µM | 13µM | /
COC(=O)C1=C(C)NC(C)=C([N+](=O)[O-])[C@@H]1c1ccccc1C(F)(F)F | . | . | 29.9µM | 29.9µM | .
Cc1ccc(CN2CCC2(C)C(=O)NC2CCc3ccccc32)cc1 (stereo not given) | / | / | ? | 23µM | /
O=C(Nc1ccc(Cl)c(C(F)(F)F)c1)c1ccncc1 | . | . | ? | 14.6µM | .
Cc1ccc(N/C=C/C(=O)c2ccccc2)cc1Br | / | ? | . | ? | ?
O=c1[nH]c(NC2CCCCC2)nnc1Cc1ccccc1 | . | . | ? | . | .
Cc1nc(-c2ccc(S(=O)(=O)N3CCN(c4ccc(F)cc4)CC3)cc2)co1 | . | / | ? | ? | /
Cc1cccc(NC(=S)NCc2ccc3c(c2)OCO3)c1 | . | 16µM | . | . | 11µM
COc1ccc(C2CCCN2CC(O)COc2ccccc2C(C)C)cc1 (stereo not given) | / | . | 23µM | 13µM | .
COc1ccc(NC(=O)CSc2nnc(Cn3c(=O)sc4ccccc43)n2C)c(OC)c1 | . | . | . | . | .
Cc1c(C(=O)Nc2nccs2)sc2nc(-c3cccs3)cc(C(F)(F)F)c12 | . | 3.2µM | 18µM | 23µM | 0.79µM
CCOC(=O)COc1c(-c2ccc(OC)cc2)oc2ccccc2c1=O | . | . | ? | ? | .
O=C(NC1CC1)c1cccc(NC(=O)c2cnn(-c3ccccc3)n2)c1 | . | / | 23.1µM | 16.4µM | /
CCc1ccc(OCC(=O)NC(=S)Nc2ccc(S(=O)(=O)NC3CCCCC3)cc2)cc1 | . | . | ? | ? | .
O=C(CCNS(=O)(=O)c1ccc(OC(F)(F)F)cc1)N1CCN(C/C=C/c2ccccc2)CC1 | . | ? | ? | ? | .
